Experimental data: the supplement of paper PMC6555819

Legend:
Experiment in all cases: PBM binding z-score (relative to random genomic background probes); higher = stronger binding; sequences stand for … in GC…GCGATTGACAGCGTAGAATGAAGG
[1] = tested on: FXR:RXRa (NR concentration 270 nM, RXRa partner concentration 90 nM)
Outline: (§1)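 For binding z-scores, the reference was random background probes on custom Agilent 4×180K protein-binding microarrays. These arrays were incubated 1 h with ligand-free nuclear receptor dimers in PBS pH 7.4, 2% milk, 0.02% Triton X-100, 1 mM DTT, 0.2 mg/mL BSA and 0.4 mg/ml salmon testes DNA. Fluorescence was scanned after antibody detection of each partner (one per run) and regression-normalized.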

[2] = tested on: LXRa:RXRa (NR concentration 270 nM, RXRa partner concentration 90 nM)
Outline: as §1

[3] = tested on: LXRa homodimer (NR concentration 270 nM)
Outline: as §1

[4] = tested on: LXRb:RXRa (NR concentration 270 nM, RXRa partner concentration 90 nM)
Outline: as §1

[5] = tested on: LXRb homodimer (NR concentration 270 nM)
Outline: as §1

[6] = tested on: PPARa:RXRa (NR concentration 270 nM, RXRa partner concentration 90 nM)
Outline: as §1

[7] = tested on: PPARg:RXRa (NR concentration 180 nM, RXRa partner concentration 90 nM)
Outline: as §1

[8] = tested on: PPARg:RXRa 270nM:90nM, anti-RXR (NR concentration 270 nM, RXRa partner concentration 90 nM)
Outline: as §1

[9] = tested on: PPARg:RXRa 30nM:10nM, anti-RXR (NR concentration 30 nM, RXRa partner concentration 10 nM)
Outline: as §1

[10] = tested on: PPARg:RXRa 90nM:30nM, anti-RXR (NR concentration 90 nM, RXRa partner concentration 30 nM)
Outline: as §1

[11] = tested on: PPARg:RXRa DBDmut IVT, anti-RXR (DBD mutation: RXRa K156A/R161A, NR concentration 270 nM, RXRa partner concentration 90 nM)
Outline: as §1

[12] = tested on: PPARg:RXRa IVT, anti-PPARg (NR concentration 270 nM, RXRa partner concentration 90 nM)
Outline: as §1

[13] = tested on: PPARg DBDmut:RXRa IVT, anti-PPARg (DBD mutation: PPARg1 K132A/R137A, NR concentration 270 nM, RXRa partner concentration 90 nM)
Outline: as §1

[14] = tested on: PPARg DBDmut IVT, anti-PPARg (DBD mutation: PPARg1 K132A/R137A, NR concentration 270 nM)
Outline: as §1

[15] = tested on: PPARg homodimer (NR concentration 180 nM)
Outline: as §1

[16] = tested on: PXR:RXRa (NR concentration 270 nM, RXRa partner concentration 90 nM)
Outline: as §1

[17] = tested on: PXR homodimer (NR concentration 270 nM)
Outline: as §1

[18] = tested on: RARa:RXR (NR concentration 270 nM, RXRa partner concentration 90 nM)
Outline: as §1

[19] = tested on: RARa homodimer (NR concentration 270 nM)
Outline: as §1

[20] = tested on: RARb:RXRa (NR concentration 270 nM, RXRa partner concentration 90 nM)
Outline: as §1

| Sequence | PBM binding z-score [1] | PBM binding z-score [2] | PBM binding z-score [3] | PBM binding z-score [4] | PBM binding z-score [5] | PBM binding z-score [6] | PBM binding z-score [7] | PBM binding z-score [8] | PBM binding z-score [9] | PBM binding z-score [10] | PBM binding z-score [11] | PBM binding z-score [12] | PBM binding z-score [13] | PBM binding z-score [14] | PBM binding z-score [15] | PBM binding z-score [16] | PBM binding z-score [17] | PBM binding z-score [18] | PBM binding z-score [19] | PBM binding z-score [20] |
| --- | --- | --- | --- | --- | --- | --- | --- | --- | --- | --- | --- | --- | --- | --- | --- | --- | --- | --- | --- | --- |
| CGTCCAAGGTCATAGGAGCTCAGTGAAGACAGAT | 7.5 | 5.19 | 0.569 | 3.82 | 0.584 | 5.64 | 4.69 | 5.04 | 1.57 | 3.6 | 2.78 | 3.29 | 1.43 | -0.573 | 2.6 | 4.27 | 1.07 | 4.66 | 0.0934 | 5.1 |
| TAGCCTAGGTCAAATCGGGCCAGTATACGCTATA | 5.06 | 4.49 | 0.78 | 3.26 | 0.87 | 4.1 | 2.33 | 2.88 | 0.735 | 2.01 | 1.98 | 3 | 0.169 | 0.237 | 1.68 | 2.95 | -0.306 | 2.74 | -0.373 | 3.68 |
| CCTACTGGGCCACGGTCATTGATCAGTCAAAGCA | -0.282 | -0.19 | 0.043 | -0.408 | -0.712 | 1.3 | 2.11 | 2.06 | -0.0299 | 1.1 | 4.71 | 5.29 | -0.475 | -0.479 | 0.397 | -0.436 | -0.0793 | -0.106 | -0.863 | 1.56 |
| GCGACTGGGGCATCAGCAGGTTACCATGACTTAA | -0.337 | -0.256 | -0.454 | 0.309 | -1.08 | 0.903 | 0.918 | 0.462 | -0.743 | -0.0721 | 3.94 | 2.97 | -0.844 | -0.497 | -0.0201 | -0.489 | -0.454 | -0.00016 | -0.803 | 0.805 |
| CCTAGCAGGCTAATCTGGGTCACTCAAGGCTTGA | 0.577 | 3.74 | 0.0725 | 1.2 | -0.635 | 3.14 | 2.13 | 2.31 | 0.292 | 1.49 | 4.46 | 5.23 | 0.678 | 0.0667 | 0.493 | 0.328 | -0.671 | 1.34 | -0.634 | 1.07 |
| ACTAGCAGGCCAAGGGTCATTCAAGATTAGTCCG | 3.35 | 3.46 | 1.07 | 3.3 | -0.0105 | 4.72 | 7.69 | 7.28 | 5.9 | 7.5 | 0.965 | 3.72 | 0.143 | -0.155 | 1.76 | 3.83 | 0.144 | 4.26 | 0.503 | 3.41 |
| CGAACGTGGGCATGAGTTGATAGCAAATGCCGAT | -0.892 | -0.876 | -1.04 | -0.998 | -1.27 | -1.82 | 0.51 | -0.55 | -0.697 | -0.428 | -0.469 | -0.859 | -1.14 | -1.08 | -1.28 | -0.855 | -0.719 | -1.12 | -0.791 | -0.401 |
| AGAATGTGGTTAAGATCAGGGAAACAGAATACAT | 0.33 | -0.14 | 0.153 | 0.27 | 0.174 | 0.172 | 0.496 | 0.291 | 0.299 | -0.247 | -0.145 | 0.0486 | 0.832 | 0.677 | 0.635 | 0.308 | 0.679 | 0.217 | 0.647 | 0.103 |
| CCAGACAGTTGAAAGGTAACTCAGTCTGGTACGC | 0.192 | 0.408 | -0.24 | 0.365 | -0.0531 | 1.47 | 0.992 | 1.75 | 0.231 | 0.964 | 0.0148 | 0.0044 | -0.176 | -0.589 | 0.762 | 0.219 | 0.144 | 0.485 | 0.568 | 0.56 |
